Compound activity: PubChem BioAssay, National Center for Advancing Translational Sciences (NCATS)
This is a sample that favours compounds with a hit; in the whole collection about 2.2% have one here.
TDP-43 yeast inh = TDP-43 toxicity inhibition in yeast; TDP-43 expressing yeast growth rescue, BacTiter-Glo, 24 h; Potency, µM (top dose mostly 46.1 µM), inactives show top-dose growth rescue (activation), most hits filed as activators; 410,000 tested, 1.8% active; AID 652104; note: % of control where 0% means no effect; nearly all actives have a fitted effect of over 50% in size
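Galactose-induced TDP-43 yeast, OD600=0.02, compound pinned; 24 hr, 30 deg C; BacTiter-Glo luminescence for growth. Inhibitors of TDP-43 toxicity read as activators.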
Mito fusion yeast = mitochondrial division inhibition or fusion activation; Potency, µM (doses to about 46.1 µM), inactives show top-dose growth rescue (activation), usual class: activators; 320,000 tested, 0.23% active; AID 485298; S. cerevisiae fusion-defective mutant growth rescue, CellTiterGlo 48 h; note: % of control where 0% means no effect; nearly all actives have a fitted effect of over 45% in size
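Read-out: ATP-based luminescence (CellTiterGlo, 10 min ambient) reporting growth of fusion-defective ts yeast after 48 hours at 37C on glycerol/ethanol YPEG medium in the presence of compound.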
Abeta yeast res = A-beta toxicity reversal in yeast | yeast expressing A-beta42, growth rescue, OD600, 48 h; response scale: 0% DMSO, 100% iron-clioquinol control | Potency, µM (highest dose often 46.1 µM), hits mostly activators | 410,000 tested, 0.063% active | AID 1347071; note: nearly all actives have a fitted effect of over 55% in size
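Yeast A-beta toxicity model in growth medium with pinned compounds, 48 h at 30 C; growth read as absorbance at 600 nm. Normalized to FeCl3/clioquinol equimolar mix (positive) and DMSO (negative).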
FUS yeast rescue = rescues growth of FUS-expressing yeast; S. cerevisiae FUS-expressing, growth rescue, OD600, 24 h; Potency, µM (doses to about 76.6 µM), actives largely listed as activators; 390,000 tested, 0.24% active; AID 1347120;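 note: plate controls were DMSO vehicle for no effect and reference control for full effect; nearly all actives have a fitted effect of over 55% in size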
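Yeast FUS proteinopathy model; galactose-induced FUS (2%), starting OD 0.005. Cpds in dilution series, 24hr, 30C, 99% humidity. Abs 600 nm growth. Pos ctrl CP55940 (top 92uM final); neg ctrl DMSO.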
aSyn yeast inh = rescues yeast growth from alpha-synuclein toxicity; Yeast expressing alpha-synuclein, growth rescue, BacTiter-Glo, 24 h; Potency, µM (doses to about 46.1 µM), for the others: at the top dose growth rescue (activation), actives largely listed as activators; 370,000 tested, 0.14% active; AID 652106; note: % of control where 0% means no effect; nearly all actives have a fitted effect of over 65% in size
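Readout is rescue of growth in alpha-synuclein-expressing yeast, so inhibitors of toxicity appear as activators. Growth after 24 hr at 30 deg C in galactose medium is quantified by luminescence.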
* marks the source's active call; other numbers are inactive results. Calls come from the whole dose curve; as a rule, active = well fitted curve in the direction sought with a large enough effect; inconclusive = small, poorly fitted or top-dose-only effect, or another doubt; inactive = no such curve, though single readings can be large; an effect the other way counts as inactive or inconclusive. Potency is the fitted concentration of half-maximal effect.

Screening COc1cc(N(C)C)ccc1/C=C1\C=Cc2ccccc21 returned aSyn yeast inh -9%.
O=S(=O)(c1ccccc1)c1nc(NCc2ccccc2)sc1Cl was read as TDP-43 yeast inh 20µM*, Mito fusion yeast inconclusive, Abeta yeast res inactive and aSyn yeast inh -1%.
Screening CCc1ccc2oc(-c3cc(NC(=O)c4cccs4)ccc3Cl)nc2c1 returned TDP-43 yeast inh 18µM*, Abeta yeast res inactive, FUS yeast rescue inactive and aSyn yeast inh -8%.
Screening NC(=O)C1(Nc2ccc(Cl)cc2)CCCC1 returned TDP-43 yeast inh -7%, Abeta yeast res inactive, FUS yeast rescue inactive and aSyn yeast inh -8%.
For N#Cc1ccc(C(=O)NC(=S)NC2CCCCC2)cc1 the results were TDP-43 yeast inh 22µM*, Abeta yeast res inconclusive, FUS yeast rescue inactive and aSyn yeast inh -9%.
`CCNC(=O)c1cccc(NC(=O)c2cc(C3CC3)nc3c2cnn3C(C)C)c1` gave TDP-43 yeast inh 5%, Mito fusion yeast 5%, Abeta yeast res inactive, FUS yeast rescue inactive and aSyn yeast inh 0%.
Screening COc1ccc(N2CCN(C(=O)c3cc4c(-c5ccccc5F)nn(C)c4s3)CC2)cc1 returned TDP-43 yeast inh 20µM*, Abeta yeast res inactive and FUS yeast rescue inconclusive.
O=C1N[C@@H](Cc2cn(S(=O)(=O)c3ccc([N+](=O)[O-])cc3)c3ccccc23)C(=O)N[C@H]1Cc1ccccc1 was read as TDP-43 yeast inh -6%, Abeta yeast res inactive, FUS yeast rescue inactive and aSyn yeast inh -2%.
For Oc1c(N=Nc2nn[nH]n2)ccc2ccccc12 the results were TDP-43 yeast inh 35µM*, Abeta yeast res inactive, FUS yeast rescue inconclusive and aSyn yeast inh -26%.
For O=C(Cn1c(-c2cccs2)cc2cc(Cl)ccc21)NCc1ccccc1 the results were TDP-43 yeast inh 3%, Abeta yeast res inactive and FUS yeast rescue inactive.
Screening COC(=O)CN1C(=O)C2(OCCCO2)c2cc(Br)ccc21 returned TDP-43 yeast inh -20%, Mito fusion yeast -5%, Abeta yeast res inactive, FUS yeast rescue inactive and aSyn yeast inh -7%.
Screening COc1ccc(C2CC(c3ccccc3C(F)(F)F)=NN2c2ccc(S(N)(=O)=O)cc2)cc1 (stereo not drawn) returned TDP-43 yeast inh 15%, Abeta yeast res inactive, FUS yeast rescue inactive and aSyn yeast inh 5%.
For COc1ccc(NC(=O)N(C)C[C@H]2Oc3c(NC(=O)c4ccncc4)cccc3C(=O)N([C@H](C)CO)C[C@@H]2C)cc1 the results were TDP-43 yeast inh -3%, Abeta yeast res inactive, FUS yeast rescue inactive and aSyn yeast inh -3%.
Screening Cc1cccc(OCC(=O)Nc2ccc(N3CCCC3)cc2)c1C returned TDP-43 yeast inh 1%, Mito fusion yeast -4%, Abeta yeast res inactive, FUS yeast rescue 25µM* and aSyn yeast inh 29%.
Screening O=C(Cc1cccs1)Nc1nc2ccccc2s1 returned TDP-43 yeast inh inconclusive, Mito fusion yeast -1%, Abeta yeast res inconclusive, FUS yeast rescue inactive and aSyn yeast inh 3%.
For O=C(O)c1ccc(C=C(c2nc3ccccc3s2)c2nc3ccccc3s2)cc1 the results were TDP-43 yeast inh -16%, Mito fusion yeast 29%, Abeta yeast res inactive, FUS yeast rescue inactive and aSyn yeast inh 12%.
For CCOC(=O)c1sc(Nc2ccc(Br)cc2)nc1C the results were TDP-43 yeast inh 16µM*, Mito fusion yeast -3%, Abeta yeast res inactive, FUS yeast rescue inactive and aSyn yeast inh 0%.
COc1ccc(CN[C@@H]2CC[C@@]34CCCN3C(=O)CCC[C@H]4C2)cc1OC was read as FUS yeast rescue inactive.
Screening O=S(=O)(NCCc1csc(-c2cccnc2)n1)c1cc(F)ccc1F returned TDP-43 yeast inh inconclusive, Mito fusion yeast 17%, Abeta yeast res 14µM* and aSyn yeast inh -15%.
Screening O=C(c1ccccc1Cc1ccccc1)N1CCN(S(=O)(=O)c2ccc(F)cc2)CC1 returned TDP-43 yeast inh inconclusive, Mito fusion yeast 2%, Abeta yeast res inactive, FUS yeast rescue inactive and aSyn yeast inh 2%.
COc1ccc(Cl)cc1Cn1c(C)c(C(=O)N(C)Cc2ccc(F)cc2)sc1=O was read as TDP-43 yeast inh 22µM*, Abeta yeast res inactive, FUS yeast rescue inactive and aSyn yeast inh 8%.
